An excerpt weighted towards active compounds, which were near 8% of everything screened.
Lassa entry inh – Lassa virus entry inhibition. Lassa virus pseudotype entry inhibition, cell reporter. Potency, µM (doses to about 37.9 µM), for the others: top-dose activity change, negative = inhibition, hits mostly inhibitors. 300,000 tested, 1.2% active. AID 540256; calls by dose curve; tested in HEK293 cells; also: potency is read from the fitted curve at half-maximal effect; % is scaled to controls: 0 for no effect and ±100 for the full control effect; nearly all actives have a fitted effect of over 50% in size
SARS PLP yeast – SARS-CoV PLP inhibition in yeast | AID 485353 | Potency, µM (top dose mostly 32.9 µM), without a hit: top-dose activity, positive = growth rescue, most hits filed as activators | S. cerevisiae expressing SARS-CoV PLpro, growth rescue | 330,000 tested, 0.19% active; calls by dose curve; also: potency is read from the fitted curve at half-maximal effect; 0% is about no effect; nearly all actives have a fitted effect of over 55% in size
MARV entry inh – inhibitors of Marburg virus binding or cell entry; 300,000 tested, 1.8% active; Marburg virus pseudotyped entry inhibition, cell reporter; Potency, µM (titrated, usually from 37.8 µM), without a hit: at the highest dose activity change, negative = inhibition, most hits filed as inhibitors; calls by dose curve; tested in HEK293 cells; also: potency is read from the fitted curve at half-maximal effect; % is scaled to controls: 0 for no effect and ±100 for the full control effect
FMDV inh – blocks foot and mouth disease virus | FMDV antiviral cell-based qHTS | Potency, µM (series often up to 57.9 µM), without a hit: top-dose activity change, negative = inhibition, most hits filed as inhibitors | 410,000 tested, 1.2% active; calls by dose curve; tested in HEK293T cells; also: read-out not given here; potency is read from the fitted curve at half-maximal effect; % is scaled to controls: 0 for no effect and ±100 for the full control effect; nearly all actives have a fitted effect of over 45% in size
HCV inh – inhibitors of hepatitis C virus infection | Huh7.5.1 HCVcc-Cre infection, luciferase reporter, 44 h | Potency, µM (highest dose often 41.8 µM), for the others: top-dose activity change, negative = inhibition, actives largely listed as inhibitors | 340,000 tested, 3.4% active; active = well fitted inhibition curve with a large enough effect; inconclusive = small, poorly fitted or top-dose-only effect, or another doubt; inactive = no such curve, though single readings can be large or run the other way; also: potency is read from the fitted curve at half-maximal effect; % is scaled to controls: 0 for no effect and ±100 for the full control effect
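Luciferase read-out (15 sec integration) after a 15 min room-temperature substrate step quantifies HCVcc-Cre infection. Cells, 1,000 per well, had compound added 4 h post-plating, then virus at ~0.5 moi, and were cultured 44 h.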
HCMV antiviral – human cytomegalovirus inhibition | activity change, negative = inhibition, % at 57.5 µM | 410,000 tested, 4.5% active | HFF cells, HCMV-luciferase reporter, 72 h; active compounds read low | AID 1259415; in the data active = activity change below about -60%; inconclusive = no clear call, values can overlap the other calls; inactive = above about -39%; also: % is scaled to controls: 0 for no effect and ±100 for the full control effect
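After 16 h attachment at 37C, HFF cells received test compound and HCMV-luciferase (1 PFU/cell); reporter luminescence read 72 h later, data normalized against buffer-only and known inhibitor Salinomycin.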
* = called active by the depositor; u = inconclusive; x = no result shown; [ ] = another dose, or the depositor's remark.

SMILES	Lassa entry inh	SARS PLP yeast	MARV entry inh	FMDV inh	HCV inh	HCMV antiviral
C[C@H](NC(=O)c1[nH]cnc1C(=O)Nc1ccc(CNC(=O)OC(C)(C)C)cc1)C(=O)OCc1ccccc1	x	0%	x	18µM*	u	20
CN(C)c1nc2cc3c(cc2cc1CN(CC1CCCO1)C(=O)c1cccc(F)c1)OCO3 (stereo not given)	x	x	x	5%	x	x
CCCCN(CC)C(=O)CCNS(=O)(=O)c1ccc2c(c1)c(=O)n(C)c(=O)n2C	12%[46.1 µM]	x	-4%[46.1 µM]	-22%	x	-8
CCc1c(C(=O)Nc2ccncc2)csc1C	-8%	-5%	-16%	u	u	-100*
CC(/C=C/c1ccccc1)=N\NC(=O)c1cc(C)[nH]n1	1%	-2%	28%	12%	14µM*	u
COc1ccc(C(=O)COC(=O)C(Cc2c[nH]c3ccccc23)NC(=O)c2ccc(C(C)(C)C)cc2)cc1 (stereo not given)	1.3µM*	x	x	-20%	x	22
COc1c(F)c(F)c(C(=O)Nc2ccc(N3CCN(C(C)=O)CC3)c(Cl)c2)c(F)c1F	-17%	2%	u	u	u	-83*
Cc1ccccc1-c1ccc(/C=C2/SC(N3CCOCC3)=NC2=O)o1	13µM*	0%	u	-20%	u	-17
Cc1ccsc1C1Cc2c(C(=O)NCc3cccnc3)c(=O)cc(C)n2-c2ccccc2S1 (stereo not given)	x	x	x	-8%	x	x
COc1ccc(Cl)cc1C(=O)Nc1ccc2c(c1)OCO2	9%	-14%	28%	15%	11µM*	260
COc1ccc(C2NC(=O)NC(C)=C2C(=O)OC2CCCCC2)cc1OC (stereo not given)	u	2%	0%[46.1 µM]	-23%	-1%	2
CCCCCCCCCCCCCCCC(=O)OC(CO)CO	x	x	x	-18%	x	x
FC(F)(F)c1ccccc1-c1cc(NCc2cccs2)ncn1	x	x	x	-6%	x	x
O=C(C1CCCN(S(=O)(=O)c2cccc3nonc23)C1)N1CCN(c2cccc(C(F)(F)F)c2)CC1 (stereo not given)	-31%[46.1 µM]	x	13%[46.1 µM]	u	x	-15
CCn1c(SCC(=O)Nc2nc3ccccc3s2)nc2c(c1=O)SC(C)C2 (stereo not given)	-27%	-8%	u	32µM*	u	-40
CCN(c1ccccc1)S(=O)(=O)c1ccc(C(=O)N2CCN(c3ccccc3)CC2)cc1	7.9µM*	11%	u	-22%	u	5
C/C=C/C(=O)OCC(=O)Nc1ccc(SC(F)F)cc1	-36%	-8%	-7%[46.1 µM]	9%	15%	-76*
COCCCn1c(=N)c(C(N)=S)cc2c(=O)n3cccc(C)c3nc21	-1%	x	u	-13%	u	u
O=C(NC(=S)Nc1ccc(N2CCN(C(=O)c3ccccc3)CC2)cc1)c1cccs1	u	0%	u	u	32µM*	-64*
Cc1ccc(-c2csc3nc(SCC(N)=O)n(Cc4ccccc4)c(=O)c23)cc1	-30%	16%	u	32µM*	u	-28
CCc1ccc(OCCCSc2nc(-c3ccc(C(C)(C)C)cc3)nc3cc(=O)[nH]n23)cc1	1%[46.1 µM]	x	x	-18%	x	-84*
COc1cccc(CNS(=O)(=O)c2ccc3c(c2)C(C(C)C)C(=O)N3)c1 (stereo not given)	13%[46.1 µM]	x	x	-21%	x	-10
CCOC(=O)c1cc(S(=O)(=O)N2CCN(c3cc(Cl)ccc3C)CC2)[nH]n1	2%[46.1 µM]	x	x	17%	x	12
COc1ccc(NC(=O)C2Cc3c(-c4ccc(Cl)cc4)ccnc3O2)cc1OC (stereo not given)	x	x	x	u	x	-78*
Cc1cc(C)cc(OCC(O)CN2CCN(C(=O)c3ccco3)CC2)c1 (stereo not given)	0%[46.1 µM]	1%	1%[46.1 µM]	-4%	6%	-37
COc1ccc(Br)cc1-c1nc2c(c(=O)[nH]c(=O)n2Cc2ccccc2)n1C	u	-1%	-15%[46.1 µM]	-10%	14%	7
CN1/C(=C\C(=O)Nc2ccc(Cl)cc2)C(C)(C)c2ccccc21	-20%[46.1 µM]	-103%	u	5%	-24%	u

Compound activity (PubChem BioAssay)
